# Results taken from PubChem BioAssay (NCATS).
# A number with no mark means an inactive call. Results filed as inconclusive are left out. Activity calls are given as the source filed them. Unless noted, the call rests on the fitted dose curve; in most records, active means well fitted curve in either direction with a large enough effect (not every such curve was filed as active); inconclusive means small, poorly fitted or top-dose-only effect, or another doubt; inactive means flat fitted curve, though single readings scatter.
# Key:
# [1] = target: Lysosomal acid glucosylceramidase (Homo sapiens) (UniProt P04062); experiment: Glucocerebrosidase-p2 (AID 348; in the data active means potency below about 10 µM; further: potency means the concentration at half of the fitted maximal effect); conditions: purified GBA, blue fluorogenic substrate, 40 min
# Procedure, shortened: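 Compounds titrated from 0.6 nM upwards against 0.2 nM enzyme in pH 5.9 citric acid/KH2PO4, taurocholate, tween-20; blue fluorogenic substrate 80 uM, 40 min room temperature, stopped and read Ex 365/Em 440 for AC50.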
# [2] = AP1 Signaling Pathway (AID 357); conditions: ME-180 AP-1-bla reporter, EGF-induced, beta-lactamase ratio, 5 h; at 7.69 µM (top of the series) unless noted;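 further: ME-180 reporter cells stimulated with EGF at its EC50 level; on the % scale 0 is the no-effect control and ±100 the full control effect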
# Procedure, shortened: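 A ratiometric CCF4 readout (405 nm excitation; 460 and 530 nm emission) quantified AP-1-driven beta-lactamase in ME-180 cells after 5 h with compound and EC50 EGF; AC50 values were derived for activators and inhibitors.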
# [3] = NFAT Signaling Pathway (AID 444); conditions: Jurkat NFAT-bla M1, carbachol, beta-lactamase ratio, 5 h; at 7.69 µM (top of the series) unless noted;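 further: carbachol stimulus at about its EC50 of 1 µM final; on the % scale 0 is the no-effect control and ±100 the full control effect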
# Procedure, shortened: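 Jurkat cells carrying an NFAT-driven β-lactamase reporter and co-transfected muscarinic M1 receptor were treated with compound plus carbachol (1 uM final, an EC50 level) for 5 h at 37 °C. CCF4 loading followed for 1 h at RT; 460/530 nm ratio gave %activity.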
# [4] = Stat Signaling Pathway (AID 446); conditions: ME-180 SIE beta-lactamase reporter, IL-6 stimulated, 5 h; at 7.69 µM (top of the series) unless noted;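 further: ME-180 cervical cancer cells given 40 pM IL-6 alongside compound; SIE-controlled beta-lactamase reporter measured as 460/530 nm FRET emission ratio; on the % scale 0 is the no-effect control and ±100 the full control effect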
# Procedure, shortened: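 ME-180 cells carrying a SIE-driven beta-lactamase reporter are stimulated with 40 pM IL-6 for 5 h at 37C in the presence of compound. The 460/530 nm FRET substrate ratio is read after 2.5 h at RT. Data are normalised to 300 pM IL-6 and to 125 nM JAK inhibitor controls.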
# [5] = target: Glucocorticoid receptor (Homo sapiens) (UniProt P04150); experiment: GR-GFP Redistribution (AID 450;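 active means compounds whose dose series gives a full or clear partial fitted curve of increased nuclear translocation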; further: potency means the concentration at half of the fitted maximal effect); conditions: U2OS GR-GFP nuclear translocation, laser cytometry, 2 h
# [6] = target: Mitogen-activated protein kinase 10 (Mus musculus) (UniProt Q61831); experiment: JNK3 AlphaScreen Assay (AID 530); conditions: JNK3 lysate, c-Jun phosphorylation; series mostly up to 11.4 µM;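 further: kinase came from lysate of stimulated human HepG2 cells; signal reports phosphorylation of biotinylated GST-cJun 1-79 at Ser73 with 10 µM ATP; on the % scale 0 is the no-effect control and ±100 the full control effect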
# Procedure, shortened: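 Inhibitors reduce antibody binding to phosphorylated biotin-cJun, lowering AlphaScreen luminescence. Lysates from HepG2 cells pre-activated by IL-1beta plus TNF-alpha supplied JNK3; compounds were titrated.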
# [7] = target: 3',5'-cyclic-AMP phosphodiesterase 4B (Homo sapiens) (UniProt Q07343); experiment: qHTS Assay for Inhibitors of PDE-IV (AID 607; active means well fitted activation curve with a large enough effect in the main read-out, with a control signal flat, not every such curve was filed as active; further: % of control where 0% means no effect); conditions: HEK293 ACTOne CNG channel cells, membrane potential fluorescence; series mostly up to 22.9 µM
# Procedure, shortened: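 HEK293 ACTOne cells with CNG channel (1000/well), endogenous PDE4; membrane potential dye, compounds up to 22.9 uM final. Fluorescence Ex 535/Em 590; RO 20-1724 (100 uM final) as reference.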
# [8] = target: Glucocorticoid receptor (Homo sapiens) (UniProt P04150); experiment: GR-EFC Redistribution (AID 451; calls by dose curve; further: potency means the concentration at half of the fitted maximal effect); conditions: CHO-K1 GR-EFC translocation, beta-gal luminescence, 2 h
# Procedure, shortened: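 CHO-K1 cells stably expressing nuclear-localized β-gal enzyme acceptor and GR fused C-terminally to the enzyme donor fragment; ligand-driven nuclear translocation restores β-gal by complementation. Compounds titrated up to 46 uM final, 2 h at 37 °C; luminescence read.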
# [9] = target: Cytochrome P450 3A4 (Homo sapiens) (UniProt P08684); experiment: qHTS Assay for Activators of Cytochrome P450 3A4 (AID 885; active means well fitted curve in the direction sought with a large enough effect; an effect the other way counts as inactive or inconclusive; further: nearly all actives have a fitted effect of over 65% in size); conditions: recombinant CYP3A4, Luciferin-PPXE luminescence, 60 min; series mostly up to 11.4 µM
# Procedure, shortened: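 Human CYP3A4 (20 nM) with Luciferin-PPXE at 25 uM (its KM) in 200 mM KPO4; 10 min compound preincubation, then NADPH regeneration and 60 min reaction at RT. Luciferin read by luminescence; normalized to 57 uM ketoconazole full inhibition.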
# [10] = target: Cytochrome P450 2D6 (Homo sapiens) (UniProt P10635); experiment: qHTS Assay for Inhibitors and Substrates of Cytochrome P450 2D6 (AID 891; active means well fitted curve in the direction sought with a large enough effect; an effect the other way counts as inactive or inconclusive;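 further: luciferin methyl ether substrate demethylated by CYP2D6 with NADPH regeneration; on the % scale 0 is the no-effect control and ±100 the full control effect; nearly all actives have a fitted effect of over 60% in size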); conditions: recombinant CYP2D6, luciferin-ME EGE luminescence; series mostly up to 11.4 µM
# Procedure, shortened: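 Human CYP2D6 (5 nM) with 30 uM Luciferin-ME EGE (at Km) in 100 mM KPO4, compound preincubated 10 min, then NADPH regeneration system for 60 min at room temperature. Luciferin read by luminescence; normalized to 1.43 uM quinidine.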
# [11] = target: Cytochrome P450 3A4 (Homo sapiens) (UniProt P08684); experiment: qHTS Assay for Inhibitors and Substrates of Cytochrome P450 3A4 (AID 884; active means well fitted curve in the direction sought with a large enough effect; an effect the other way counts as inactive or inconclusive; further: potency means the concentration at half of the fitted maximal effect; nearly all actives have a fitted effect of over 50% in size); conditions: recombinant CYP3A4, Luciferin-PPXE luminescence; series mostly up to 57.1 µM
# Procedure, shortened: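 20 nM human CYP3A4 with 25 uM Luciferin-PPXE (at KM) in 200 mM KPO4, preincubated 10 min with compound; NADPH regeneration started a 60 min RT reaction. Luciferin detected by luminescence, normalized to 57 uM ketoconazole as full inhibition.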
# [12] = Confirmation and Secondary Assay for Modulators of Hemoglobin Beta Chain Splicing at IVS2 654 locus (AID 910; active means well fitted curve in the direction sought with a large enough effect; an effect the other way counts as inactive or inconclusive;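 further: per-well total GFP intensity by laser scanning cytometry after 2-day treatment; % of control where 0% means no effect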); conditions: HeLa EGFP-654 splicing reporter, GFP fluorescence, 48 h; series mostly up to 38.3 µM
# Procedure, shortened: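 HeLa cells stably carrying EGFP interrupted by mutant beta-globin IVS2-654 intron (CMV-driven) were treated with compound for 2 days at 37C; corrected splicing was scored as total peak GFP intensity per well (488 nm excitation, 500-520 nm emission).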
# [13] = Confirmation and Secondary Assay for Modulators of Hemoglobin Beta Chain Splicing at IVS2 705 locus (AID 930; active means well fitted curve in the direction sought with a large enough effect; an effect the other way counts as inactive or inconclusive;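 further: HeLa cells stably expressing the EGFP-705 splicing reporter; GFP fluorescence per well restored by corrected splicing of the IVS2-705 intron in EGFP; % of control where 0% means no effect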); conditions: HeLa EGFP-705 splicing reporter, GFP fluorescence, 48 h; series mostly up to 38.3 µM
# Procedure, shortened: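 Assay measures total GFP intensity per well in HeLa EGFP-705 cells after 2 days with compound; mis-splicing normally truncates EGFP, so fluorescence indicates corrected splicing.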
# [14] = qHTS Assay for Identification of Small Molecule Agonists for Hypoxia Response Element Signaling Pathway (AID 914; active means well fitted activation curve with a large enough effect in the signal ratio, with a control signal flat, not every such curve was filed as active; the % refers to the signal ratio; further: % of control where 0% means no effect); conditions: ME-180 (cervical carcinoma) HRE-bla reporter, beta-lactamase ratio, CoCl2, 17 h; activation: hits give high values
# Procedure, shortened: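 Compounds in a titration series were added to ME-180 reporter cells alongside an EC50 level of CoCl2. After 17 hours, beta-lactamase activity was read as the 460nm/530nm emission ratio of CCF4, giving AC50 values.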
# [15] = target: Cytochrome P450 2C19 (Homo sapiens) (UniProt P33261); experiment: qHTS Assay for Inhibitors and Substrates of Cytochrome P450 2C19 (AID 899; active means well fitted curve in the direction sought with a large enough effect; an effect the other way counts as inactive or inconclusive; further: on the % scale 0 is the no-effect control and ±100 the full control effect; nearly all actives have a fitted effect of over 60% in size); conditions: recombinant CYP2C19, luciferin-H EGE luminescence; series mostly up to 11.4 µM
# Procedure, shortened: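 In 50mM KPO4, the reaction held 5nM enzyme and KM-level (10uM) Luciferin-H EGE; it ran 60 min at 37C after NADPH regeneration and a 10 min compound preincubation. Luminescence values were scaled to 57uM ketoconazole as complete inhibition.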
# Chain of Lysosomal acid glucosylceramidase (Homo sapiens) (P04062 whole entry, looked up): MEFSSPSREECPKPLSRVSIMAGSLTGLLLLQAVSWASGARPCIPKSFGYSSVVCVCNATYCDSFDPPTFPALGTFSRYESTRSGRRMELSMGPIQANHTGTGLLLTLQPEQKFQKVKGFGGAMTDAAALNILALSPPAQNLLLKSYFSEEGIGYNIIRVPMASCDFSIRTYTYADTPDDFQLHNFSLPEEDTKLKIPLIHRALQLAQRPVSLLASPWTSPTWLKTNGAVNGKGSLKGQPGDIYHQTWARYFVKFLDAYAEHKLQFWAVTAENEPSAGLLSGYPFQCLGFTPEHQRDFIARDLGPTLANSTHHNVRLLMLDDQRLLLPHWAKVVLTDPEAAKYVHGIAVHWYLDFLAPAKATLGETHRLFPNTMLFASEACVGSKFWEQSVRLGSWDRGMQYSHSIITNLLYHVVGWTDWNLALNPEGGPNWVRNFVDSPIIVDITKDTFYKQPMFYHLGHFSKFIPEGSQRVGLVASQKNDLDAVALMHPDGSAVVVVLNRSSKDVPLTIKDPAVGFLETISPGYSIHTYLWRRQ
# Chain of Glucocorticoid receptor (Homo sapiens) (P04150 whole entry, looked up, the tested form may be a part): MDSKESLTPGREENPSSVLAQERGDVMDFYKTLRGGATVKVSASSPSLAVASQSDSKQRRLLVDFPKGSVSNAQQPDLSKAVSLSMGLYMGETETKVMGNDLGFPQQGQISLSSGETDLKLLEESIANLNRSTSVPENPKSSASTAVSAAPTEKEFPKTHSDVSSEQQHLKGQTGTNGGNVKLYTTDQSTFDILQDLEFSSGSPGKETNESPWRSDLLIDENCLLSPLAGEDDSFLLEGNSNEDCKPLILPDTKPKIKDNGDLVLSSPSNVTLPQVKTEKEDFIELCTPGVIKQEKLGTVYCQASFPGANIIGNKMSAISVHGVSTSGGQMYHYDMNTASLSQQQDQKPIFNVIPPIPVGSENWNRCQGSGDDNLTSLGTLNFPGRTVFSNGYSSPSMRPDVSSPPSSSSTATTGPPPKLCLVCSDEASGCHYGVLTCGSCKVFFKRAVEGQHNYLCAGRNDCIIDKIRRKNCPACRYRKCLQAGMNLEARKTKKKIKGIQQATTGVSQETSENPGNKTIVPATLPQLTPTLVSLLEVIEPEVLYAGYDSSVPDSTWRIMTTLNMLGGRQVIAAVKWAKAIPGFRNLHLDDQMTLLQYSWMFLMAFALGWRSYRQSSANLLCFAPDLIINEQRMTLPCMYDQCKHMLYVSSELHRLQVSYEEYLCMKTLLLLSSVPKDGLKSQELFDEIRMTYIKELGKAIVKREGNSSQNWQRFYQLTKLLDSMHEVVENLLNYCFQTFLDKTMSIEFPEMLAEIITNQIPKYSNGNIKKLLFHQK
# Chain of Cytochrome P450 3A4 (Homo sapiens) (P08684 whole entry, looked up): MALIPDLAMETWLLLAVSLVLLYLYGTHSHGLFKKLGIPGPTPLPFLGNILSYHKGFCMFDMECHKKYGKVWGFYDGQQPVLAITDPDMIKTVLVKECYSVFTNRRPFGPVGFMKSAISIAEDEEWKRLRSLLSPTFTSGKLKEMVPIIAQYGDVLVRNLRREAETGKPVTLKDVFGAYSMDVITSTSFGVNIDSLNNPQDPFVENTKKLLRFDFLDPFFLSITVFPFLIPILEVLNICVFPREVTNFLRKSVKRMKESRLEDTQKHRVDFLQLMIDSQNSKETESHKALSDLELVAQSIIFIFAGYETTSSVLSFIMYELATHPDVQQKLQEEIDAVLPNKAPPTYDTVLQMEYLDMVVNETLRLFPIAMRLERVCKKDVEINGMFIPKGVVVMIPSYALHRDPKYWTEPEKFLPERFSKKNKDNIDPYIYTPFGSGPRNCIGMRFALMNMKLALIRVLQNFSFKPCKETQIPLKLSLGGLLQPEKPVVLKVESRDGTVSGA
# Chain of 3',5'-cyclic-AMP phosphodiesterase 4B (Homo sapiens) (Q07343 whole entry, looked up): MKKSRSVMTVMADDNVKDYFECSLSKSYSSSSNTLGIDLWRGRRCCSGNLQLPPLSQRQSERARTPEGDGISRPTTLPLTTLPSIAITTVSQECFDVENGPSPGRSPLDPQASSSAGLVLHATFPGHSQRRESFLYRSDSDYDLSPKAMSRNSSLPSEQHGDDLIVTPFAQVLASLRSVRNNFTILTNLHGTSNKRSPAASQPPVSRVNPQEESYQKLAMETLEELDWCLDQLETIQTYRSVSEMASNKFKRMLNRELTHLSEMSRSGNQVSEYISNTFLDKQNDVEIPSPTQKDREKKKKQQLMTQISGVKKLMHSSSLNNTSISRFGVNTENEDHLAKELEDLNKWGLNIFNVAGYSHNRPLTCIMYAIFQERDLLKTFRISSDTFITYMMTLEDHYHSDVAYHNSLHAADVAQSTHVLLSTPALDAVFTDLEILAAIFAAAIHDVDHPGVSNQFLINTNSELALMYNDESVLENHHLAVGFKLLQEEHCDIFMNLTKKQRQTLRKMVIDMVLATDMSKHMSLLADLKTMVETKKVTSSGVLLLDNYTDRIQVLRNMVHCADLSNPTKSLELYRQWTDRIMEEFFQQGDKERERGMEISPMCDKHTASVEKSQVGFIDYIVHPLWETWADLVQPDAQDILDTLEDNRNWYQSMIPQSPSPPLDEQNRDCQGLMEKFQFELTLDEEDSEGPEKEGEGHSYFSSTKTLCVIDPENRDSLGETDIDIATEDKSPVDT
# Chain of Cytochrome P450 2C19 (Homo sapiens) (P33261 whole entry, looked up): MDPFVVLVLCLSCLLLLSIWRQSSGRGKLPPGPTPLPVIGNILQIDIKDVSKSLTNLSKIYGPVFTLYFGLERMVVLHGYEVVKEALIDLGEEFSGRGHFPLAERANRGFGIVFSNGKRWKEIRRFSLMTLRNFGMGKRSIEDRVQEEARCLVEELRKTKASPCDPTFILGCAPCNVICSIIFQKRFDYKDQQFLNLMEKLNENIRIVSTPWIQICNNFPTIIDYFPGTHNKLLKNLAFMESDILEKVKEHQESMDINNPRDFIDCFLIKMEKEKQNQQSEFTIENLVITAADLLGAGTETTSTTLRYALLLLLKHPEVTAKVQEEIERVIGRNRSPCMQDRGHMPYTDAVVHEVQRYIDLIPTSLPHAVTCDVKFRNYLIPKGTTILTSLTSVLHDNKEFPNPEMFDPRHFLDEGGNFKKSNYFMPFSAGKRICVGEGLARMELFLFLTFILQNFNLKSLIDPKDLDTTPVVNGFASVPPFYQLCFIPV
# Chain of Cytochrome P450 2D6 (Homo sapiens) (P10635 whole entry, looked up): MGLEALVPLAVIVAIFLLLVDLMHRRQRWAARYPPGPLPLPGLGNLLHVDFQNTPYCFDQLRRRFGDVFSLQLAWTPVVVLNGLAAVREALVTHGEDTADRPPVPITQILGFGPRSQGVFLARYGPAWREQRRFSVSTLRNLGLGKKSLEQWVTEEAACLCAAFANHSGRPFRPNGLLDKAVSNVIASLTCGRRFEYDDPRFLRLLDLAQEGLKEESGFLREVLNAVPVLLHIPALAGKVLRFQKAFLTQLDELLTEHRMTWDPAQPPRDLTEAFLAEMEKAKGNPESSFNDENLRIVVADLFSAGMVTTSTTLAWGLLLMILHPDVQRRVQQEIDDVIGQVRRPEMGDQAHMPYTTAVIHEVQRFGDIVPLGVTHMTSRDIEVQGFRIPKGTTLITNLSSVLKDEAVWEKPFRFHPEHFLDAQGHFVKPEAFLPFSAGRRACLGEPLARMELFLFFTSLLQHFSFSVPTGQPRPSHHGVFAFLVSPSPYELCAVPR
SMILES,Potency [1],"activity change, negative = inhibition [2]","activity change, negative = inhibition [3]","activity, negative = inhibition [4]",Potency [5],Potency [6],Potency [7],Potency [8],Potency [9],Potency [10],Potency [11],outcome [12],outcome [13],activation [14],Potency [15]
S=c1[nH]nc(SCc2ccccc2Cl)c2[nH]cnc12,> 11.4 µM,-6.3%,0.186%,-8.85%,> 46 µM,inactive,inactive,,,,,,,,
CN(C)c1ccc(C(c2ccc(N(C)C)cc2)c2ccc([N+](=O)[O-])cc2)cc1,> 11.4 µM,5.91%,-16.6%,14.9%,> 46 µM,,,> 9.22 µM,inactive,,,,,,
CN(C)c1ncnc2c1ncn2CCn1cnc2c(N(C)C)ncnc21,> 11.4 µM,7.13%,7.13%,11.6%,> 46 µM,inactive,inactive,,,inactive,,,,,
CS(=O)(=O)Nc1cccc(-c2nc(NCc3cccnc3)c3ccccc3n2)c1,> 11.4 µM,-19.8%,23.6%,-19.5%,> 46 µM,inactive,,> 46 µM,inactive,,2 µM (active),inactive,inactive,,
NS(=O)(=O)c1ccc(NC(=O)Nc2ccccc2F)cc1,> 11.4 µM,-3.3%,20.2%,2.14%,> 46 µM,inactive,inactive,> 9.22 µM,,,,,,3.83%,
O=C(O)CC[C@@H](C(=O)O)N1C(=O)[C@@H]2[C@@H]3CC[C@H](C3)[C@@H]2C1=O,> 11.4 µM,11.4%,3.45%,-17%,> 46 µM,inactive,,> 9.22 µM,,,,,,,inactive
Nc1ccn([C@H]2O[C@H](CO)[C@@H]3[O][Sn]([c]4ccccc4)([c]4ccccc4)[O][C@H]32)c(=O)n1,> 11.4 µM,-22.1%,-9.06%,-20.4%,> 46 µM,inactive,inactive,,,,,,,,
CSCC[C@@H](C(=O)O)N(C)C,> 11.4 µM,3.21%,7.85%,2.15%,> 46 µM,inactive,inactive,,,,,,,,
O=C1c2ccccc2C(=O)c2c(Nc3cc4c5c(ccc6c7ccc8c9c(cc(Nc%10cccc%11c%10C(=O)c%10ccccc%10C%11=O)c(c3c56)c97)-c3ccccc3C8=O)C(=O)c3ccccc3-4)cccc21,> 11.4 µM,11.6%,22.7%,11.5%,> 46 µM,,inactive,> 9.22 µM,,,,,,,
O=c1cc(N=Nc2ccc(O)cc2)[nH]c(=O)[nH]1,> 11.4 µM,-6.46%,-4.22%,4.24%,> 46 µM,inactive,inactive,> 9.22 µM,,,,,,-26.3%,
[N-]=[N+]=CC(=O)COC(=O)c1ccccc1,> 11.4 µM,9.2%,16.5%,-0.859%,> 46 µM,inactive,inactive,,,,,,,,
C(=Nc1ccc2c(c1)Cc1ccccc1-2)c1ccccn1,> 11.4 µM,-0.541%,1.45%,0.131%,> 46 µM,inactive,inactive,,,,,,,,
NC[C@H]1O[C@@H](n2cnc3c(=O)[nH]c(N)nc32)[C@@H](O)[C@@H]1O,> 11.4 µM,-6.27%,5.35%,3.9%,> 46 µM,inactive,inactive,> 9.22 µM,,,,,,4.86%,
OC[C@H](CCc1c[nH]c2ccccc12)c1c[nH]c2ccccc12,> 11.4 µM,-11.6%,29.4%,-1.35%,> 46 µM,inactive,inactive,> 9.22 µM,,,,,,-29.3%,
O=S(=O)(O)c1cc(O)c2c(O)c(N=Nc3cccc4ccccc34)c(S(=O)(=O)O)cc2c1,> 11.4 µM,-2.93%,-6.39%,4.42%,> 46 µM,,inactive,> 9.22 µM,,,,,,-26.6%,
N#C/C(=C(\O)C(=O)O)c1ccc(-c2cccc3ccccc23)cc1,> 11.4 µM,-3.67%,4.07%,3.75%,> 46 µM,inactive,,> 9.22 µM,,,,,,,inactive
C[C@H](NCCN(C)C)[C@@H]1CCC2C3CCc4cc(O)ccc4[C@H]3CCC21C (some centres not stated),> 11.4 µM,3.21%,-1%,-5.94%,> 46 µM,inactive,inactive,,,,,,,,
N#CCCn1c(=O)c(-c2cc(F)cc(F)c2)nc2cnc(Oc3cccc(Cl)c3)nc21,> 11.4 µM,-12.5%,-4.95%,12.5%,> 9.22 µM,,inactive,> 46 µM,,,,,,,
